Measurements published in the supplement of paper PMC12669032.

Experiments:
Assay in all cases: growth AUC relative to DMSO control (median of replicates) (fraction); higher = more growth (less inhibition), active = hit call of the paper
Details in all cases: 20 µM; 24 h;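 active = AUC reduced over 20% with Padj below 0.05 in at least 2 of 3 replicates; inactive = otherwise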
Akkermansia muciniphila = test system: Akkermansia muciniphila
Summary of the method: (§1)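 Three biological replicates, each grown on a separate day, were combined as a median for every value. In each, a gut bacterial monoculture in mGAM started at OD600 0.05 and grew anaerobically at 37 °C with 20 µM compound (1% DMSO), with OD600 read hourly over 24 h. Area under the growth curve was normalised against the plate median of solvent-only wells, or against row and column medians on the industrial chemical plate, after the minimum OD was set to 0.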

Bacteroides caccae = test system: Bacteroides caccae
Summary of the method: as §1

Bacteroides clarus = test system: Bacteroides clarus
Summary of the method: as §1

Bacteroides dorei = test system: Bacteroides dorei
Summary of the method: as §1

Bacteroides stercoris = test system: Bacteroides stercoris
Summary of the method: as §1

[1] = test system: Bacteroides thetaiotaomicron
Summary of the method: as §1

Bacteroides uniformis = test system: Bacteroides uniformis
Summary of the method: as §1

[2] = test system: Bifidobacterium longum subsp. longum
Summary of the method: as §1

Clostridium difficile = test system: Clostridium difficile
Summary of the method: as §1

Collinsella aerofaciens = test system: Collinsella aerofaciens
Summary of the method: as §1

Measured: growth AUC

CC(C)OC(=O)c1cc(C(=O)OC(C)C)cc([N+](=O)[O-])c1
inactive: Akkermansia muciniphila 0.939 | Bacteroides caccae 0.977 | Bacteroides clarus 0.987 | Bacteroides dorei 0.974 | Bacteroides stercoris 0.933 | [1] 0.933 | Bacteroides uniformis 0.924 | [2] 0.932 | Clostridium difficile 0.992 | Collinsella aerofaciens 0.947

CC1(C)C(C(=O)OC(C#N)c2cccc(Oc3ccccc3)c2)C1C(Br)C(Br)(Br)Br (stereo not given)
inactive: Akkermansia muciniphila 0.951 | Bacteroides caccae 0.934 | Bacteroides clarus 1.04 | Bacteroides dorei 0.995 | Bacteroides stercoris 1.2 | [1] 1 | Bacteroides uniformis 0.943 | [2] 1.03 | Clostridium difficile 1.03 | Collinsella aerofaciens 0.939

CSc1nc(NC2CC2)nc(NC(C)(C)C)n1
inactive: Akkermansia muciniphila 0.845 | Bacteroides caccae 1.03 | Bacteroides clarus 0.988 | Bacteroides dorei 1.03 | Bacteroides stercoris 0.871 | [1] 0.895 | Bacteroides uniformis 1 | [2] 1.04 | Clostridium difficile 1.04 | Collinsella aerofaciens 1.06

O=C1NC(=O)c2ccccc21
inactive: Akkermansia muciniphila 1.09 | Bacteroides caccae 0.873 | Bacteroides clarus 1.02 | Bacteroides dorei 1 | Bacteroides stercoris 1.31 | [1] 1 | Bacteroides uniformis 1.01 | [2] 1.04 | Clostridium difficile 1.01 | Collinsella aerofaciens 0.982

CC(C)OC(=O)[C@@H](C)N(C(=O)c1ccccc1)c1ccc(F)c(Cl)c1
inactive: Akkermansia muciniphila 0.996 | Bacteroides caccae 0.961 | Bacteroides clarus 0.99 | Bacteroides dorei 1.02 | Bacteroides stercoris 0.99 | [1] 0.984 | Bacteroides uniformis 1.04 | [2] 1.01 | Clostridium difficile 0.978 | Collinsella aerofaciens 0.954

COc1cc(OC)nc(NC(=O)NS(=O)(=O)N(C)S(C)(=O)=O)n1
inactive: Akkermansia muciniphila 0.951 | Bacteroides caccae 1.03 | Bacteroides clarus 1.05 | Bacteroides dorei 1.01 | Bacteroides stercoris 1.06 | [1] 0.982 | Bacteroides uniformis 0.98 | [2] 0.945 | Clostridium difficile 0.907 | Collinsella aerofaciens 1.04

Clc1ccc(C(c2ccccc2Cl)C(Cl)Cl)cc1 (stereo not given)
inactive: Akkermansia muciniphila 1.21 | Bacteroides caccae 1.01 | Bacteroides clarus 0.936 | Bacteroides dorei 0.976 | Bacteroides stercoris 0.856 | [1] 0.988 | Bacteroides uniformis 0.943 | [2] 1.03 | Clostridium difficile 1 | Collinsella aerofaciens 0.847

CCOC(=O)c1ccc(O)cc1
inactive: Akkermansia muciniphila 1.17 | Bacteroides caccae 0.967 | Bacteroides clarus 1.01 | Bacteroides dorei 0.842 | Bacteroides stercoris 0.993 | [1] 0.991 | Bacteroides uniformis 1 | [2] 1.02 | Clostridium difficile 1.01 | Collinsella aerofaciens 1

CCOc1nc(F)cc2nc(S(=O)(=O)Nc3c(Cl)cccc3C(=O)OC)nn12
inactive: Akkermansia muciniphila 0.983 | Bacteroides caccae 0.999 | Bacteroides clarus 0.984 | Bacteroides dorei 0.988 | Bacteroides stercoris 0.978 | [1] 0.999 | Bacteroides uniformis 0.987 | [2] 0.982 | Clostridium difficile 0.98 | Collinsella aerofaciens 1.02

CCCN(CCC)C(=O)SCC
inactive: Akkermansia muciniphila 0.884 | Bacteroides caccae 1.02 | Bacteroides clarus 0.97 | Bacteroides dorei 1.01 | Bacteroides stercoris 0.942 | [1] 0.998 | Bacteroides uniformis 0.959 | [2] 0.97 | Clostridium difficile 1.03 | Collinsella aerofaciens 0.992

Br[C@@H]1CC[C@H](Br)[C@H](Br)CC[C@@H](Br)[C@@H](Br)CC[C@H]1Br
inactive: Akkermansia muciniphila 1 | Bacteroides caccae 1.01 | Bacteroides clarus 0.901 | Bacteroides dorei 0.999 | [1] 1.01 | Bacteroides uniformis 1.01 | [2] 0.919 | Clostridium difficile 1.02 | Collinsella aerofaciens 1
active: Bacteroides stercoris 0.528

C=CCc1ccc(O)c(OC)c1
inactive: Akkermansia muciniphila 0.933 | Bacteroides caccae 0.993 | Bacteroides clarus 1.04 | Bacteroides dorei 1 | Bacteroides stercoris 0.975 | [1] 0.967 | Bacteroides uniformis 1.03 | [2] 1.01 | Clostridium difficile 1.01 | Collinsella aerofaciens 0.973

CCOC(=O)[C@@H](C)Oc1ccc(Oc2nc3ccc(Cl)cc3o2)cc1
inactive: Akkermansia muciniphila 0.975 | Bacteroides caccae 0.971 | Bacteroides clarus 0.966 | Bacteroides dorei 0.983 | Bacteroides stercoris 1.03 | [1] 1.01 | Bacteroides uniformis 0.929 | [2] 1 | Clostridium difficile 1.03 | Collinsella aerofaciens 1.02

COC1CCC2(CC1)NC(=O)C(c1cc(C)ccc1C)=C2OC1OC(CO)C(O)C(O)C1O (stereo not given)
inactive: Akkermansia muciniphila 1.1 | Bacteroides caccae 0.946 | Bacteroides clarus 1.02 | Bacteroides dorei 0.993 | Bacteroides stercoris 1.21 | [1] 0.984 | Bacteroides uniformis 1.02 | [2] 1 | Clostridium difficile 1.02 | Collinsella aerofaciens 1.01

COC(=O)c1ccccc1S(=O)(=O)NC(=O)n1nc(OCC(C)O)n(C)c1=O (stereo not given)
inactive: Akkermansia muciniphila 0.933 | Bacteroides caccae 1 | Bacteroides clarus 0.962 | Bacteroides dorei 0.992 | Bacteroides stercoris 0.982 | [1] 0.994 | Bacteroides uniformis 1.03 | [2] 0.956 | Clostridium difficile 0.951 | Collinsella aerofaciens 1.02

CC(C)(C)Nc1nc(N)nc(Cl)n1
inactive: Akkermansia muciniphila 1.06 | Bacteroides caccae 0.991 | Bacteroides clarus 0.997 | Bacteroides dorei 0.993 | Bacteroides stercoris 0.991 | [1] 0.979 | Bacteroides uniformis 0.962 | [2] 0.982 | Clostridium difficile 0.997 | Collinsella aerofaciens 0.998

COC(=O)c1c(Cl)c(Cl)c(C(=O)OC)c(Cl)c1Cl
inactive: Akkermansia muciniphila 0.846 | Bacteroides caccae 1.04 | Bacteroides clarus 0.985 | Bacteroides dorei 1.02 | Bacteroides stercoris 0.88 | [1] 1.02 | Bacteroides uniformis 0.994 | [2] 0.953 | Clostridium difficile 1.07 | Collinsella aerofaciens 0.986

CNC(=O)/C(=N/OC)c1ccccc1COc1cc(C)ccc1C
inactive: Akkermansia muciniphila 0.923 | Bacteroides caccae 1 | Bacteroides clarus 0.94 | Bacteroides dorei 1.01 | Bacteroides stercoris 1.01 | [1] 0.946 | Bacteroides uniformis 0.962 | [2] 0.972 | Clostridium difficile 0.987 | Collinsella aerofaciens 0.968

CC(C)(c1ccc(O)cc1)c1ccc(O)cc1
inactive: Akkermansia muciniphila 1.01 | Bacteroides caccae 1.07 | Bacteroides clarus 1.04 | Bacteroides dorei 1.01 | Bacteroides stercoris 1.14 | [1] 1.02 | Bacteroides uniformis 1.06 | [2] 1.06 | Clostridium difficile 1.08 | Collinsella aerofaciens 1.03

CC(=O)CC(c1ccccc1)c1c(O)c2ccccc2oc1=O (stereo not given)
inactive: Akkermansia muciniphila 0.913 | Bacteroides caccae 1.01 | Bacteroides clarus 0.93 | Bacteroides dorei 1.02 | Bacteroides stercoris 0.965 | [1] 0.952 | Bacteroides uniformis 0.952 | [2] 1 | Clostridium difficile 0.998 | Collinsella aerofaciens 0.966

N[C@@H](Cc1cc(I)c(Oc2cc(I)c(O)c(I)c2)c(I)c1)C(=O)O
inactive: Akkermansia muciniphila 1.1 | Bacteroides caccae 0.944 | Bacteroides clarus 0.96 | Bacteroides dorei 1.04 | Bacteroides stercoris 0.838 | [1] 0.908 | Bacteroides uniformis 1.01 | [2] 0.93 | Clostridium difficile 0.945 | Collinsella aerofaciens 0.923

COc1ccccc1C(=O)NS(=O)(=O)c1ccc(C(=O)NC2CC2)cc1
inactive: Akkermansia muciniphila 0.895 | Bacteroides caccae 1.01 | Bacteroides clarus 0.994 | Bacteroides dorei 1 | Bacteroides stercoris 1.03 | [1] 0.954 | Bacteroides uniformis 0.999 | [2] 0.954 | Clostridium difficile 0.985 | Collinsella aerofaciens 1.02

CC(C)NS(=O)(=O)NC(=O)c1cc(NC(N)=O)c(F)cc1Cl
inactive: Akkermansia muciniphila 1.06 | Bacteroides caccae 1 | Bacteroides clarus 0.988 | Bacteroides dorei 0.959 | Bacteroides stercoris 0.991 | [1] 0.808 | Bacteroides uniformis 1.02 | [2] 1.02 | Clostridium difficile 1.06 | Collinsella aerofaciens 0.981

CS(=O)(=O)c1ccc(C(=O)C2C(=O)C(O)CC(O)C2=O)c(Cl)c1COCC(F)(F)F (stereo not given)
inactive: Akkermansia muciniphila 0.99 | Bacteroides caccae 0.986 | Bacteroides clarus 0.96 | Bacteroides dorei 0.972 | Bacteroides stercoris 0.982 | [1] 0.965 | Bacteroides uniformis 0.975 | [2] 0.978 | Clostridium difficile 0.99 | Collinsella aerofaciens 1

COc1cccc(N(C)C(=S)Oc2cccc(C(C)(C)C)c2)n1
inactive: Akkermansia muciniphila 0.871 | Bacteroides caccae 0.93 | Bacteroides clarus 0.921 | Bacteroides dorei 1.06 | Bacteroides stercoris 0.839 | [1] 1.01 | Bacteroides uniformis 1.01 | [2] 0.895 | Clostridium difficile 1.09 | Collinsella aerofaciens 0.97

COC(=O)C(C)Oc1ccc(Cl)cc1C (stereo not given)
inactive: Akkermansia muciniphila 0.866 | Bacteroides caccae 0.999 | Bacteroides clarus 0.996 | Bacteroides dorei 1 | Bacteroides stercoris 1.15 | [1] 1 | Bacteroides uniformis 1 | [2] 1 | Clostridium difficile 0.974 | Collinsella aerofaciens 1.04

COC(=O)CCCOc1ccc(Cl)cc1Cl
inactive: Akkermansia muciniphila 1.01 | Bacteroides caccae 0.964 | Bacteroides clarus 1.02 | Bacteroides dorei 0.922 | Bacteroides stercoris 0.997 | [1] 1.01 | Bacteroides uniformis 0.945 | [2] 1.04 | Clostridium difficile 0.973 | Collinsella aerofaciens 0.987

CC(C)(C)C(O)/C(=C\c1ccc(Cl)cc1)n1cncn1 (stereo not given)
inactive: Akkermansia muciniphila 1.05 | Bacteroides caccae 0.903 | Bacteroides clarus 0.987 | Bacteroides dorei 0.919 | Bacteroides stercoris 1.19 | [1] 0.958 | Bacteroides uniformis 0.973 | [2] 1.04 | Clostridium difficile 0.991 | Collinsella aerofaciens 0.969

C[S+](C)CCC(=O)O.[Cl-]
inactive: Akkermansia muciniphila 0.964 | Bacteroides caccae 1.03 | Bacteroides clarus 0.974 | Bacteroides dorei 1.04 | Bacteroides stercoris 0.974 | [1] 1 | Bacteroides uniformis 1.01 | [2] 1.01 | Clostridium difficile 1.01 | Collinsella aerofaciens 0.986
